Assay outcomes (PubChem)
CHRM1 antagonist = blocks human M1 muscarinic receptor. actives 1.3% (n = 360,000). P11229. CHO-K1 hM1, Fluo-8 calcium fluorescence, ACh EC80 antagonist. inhibition, % at 3 µM;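 active means percent inhibition above its own plate's cutoff, namely the mean of that plate's compound wells plus 3 SD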;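 further: peak over basal fluorescence ratio during 140 s after agonist addition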
Target sequence (P11229 whole entry, looked up): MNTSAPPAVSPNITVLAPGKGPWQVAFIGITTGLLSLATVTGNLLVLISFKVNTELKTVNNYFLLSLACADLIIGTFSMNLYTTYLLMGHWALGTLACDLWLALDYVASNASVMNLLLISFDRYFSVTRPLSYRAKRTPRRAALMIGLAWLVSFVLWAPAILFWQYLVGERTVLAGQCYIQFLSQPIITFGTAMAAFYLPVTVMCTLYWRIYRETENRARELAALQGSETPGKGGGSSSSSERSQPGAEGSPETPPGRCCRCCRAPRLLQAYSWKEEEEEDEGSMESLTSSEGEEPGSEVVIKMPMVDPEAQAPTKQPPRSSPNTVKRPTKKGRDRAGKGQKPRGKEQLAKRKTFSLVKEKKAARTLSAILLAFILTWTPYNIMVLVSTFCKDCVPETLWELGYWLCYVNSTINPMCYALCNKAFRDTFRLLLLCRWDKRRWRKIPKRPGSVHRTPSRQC
M1 PAM = potentiates human M1 receptor response to acetylcholine; AID 588819; CHO-K1 hM1, Fluo-8 calcium fluorescence, ACh EC20; 0% = ACh EC20, 100% = maximal ACh; P11229; activation, % at 3 µM; actives 0.088% (n = 360,000); in the data active means activation above about 19%, passing the limit was not always enough
CHO-K1 Ca ag = counter-screen for M1 agonists: effect in parental CHO-K1 cells. AID 602248. Fluo-8 calcium fluorescence; scaled to maximal ATP response, vehicle zero. actives 0.48% (n = 360,000). activation, % at 3 µM; in the data active means activation above about 15%;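 further: untransfected CHO-K1 host cells lacking M1 receptor as counterscreen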
CHO-K1 Ca PAM = counter-screen for M1 PAMs: effect in parental CHO-K1 cells | ATP EC20, Fluo-8 calcium fluorescence; 0% at ATP EC20, 100% at ATP max | activation, % at 3 µM | actives 0.02% (n = 360,000) | AID 602247;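 active means activation above the run cutoff, the mean activation of all test compounds plus 3 SD, cut at about 40% in these data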;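 further: peak over basal fluorescence ratio in a 140 s read after ATP addition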
M1 ag = human M1 muscarinic receptor agonism. P11229. CHO-K1 hM1, Fluo-8 calcium fluorescence, agonist mode; 0% DMSO, 100% acetylcholine EC100. activation, % at 3 µM. actives 0.33% (n = 360,000). AID 588814;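 active means activation above the run's mean compound activation plus 3 SD, cut at about 16% in these data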;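 further: peak over basal fluorescence ratio within a 140 s kinetic read after compound addition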
CHO-K1 Ca antag = counter-screen for M1 antagonists: effect in parental CHO-K1 cells. ATP-induced calcium, Fluo-8 fluorescence. inhibition, % at 3 µM. actives 0.6% (n = 360,000). AID 602250;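 active means inhibition above a per-plate cutoff, the plate's mean sample inhibition plus 3 SD, cut at about 24% in these data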
Each line names hits and unclear results; the compound was inactive in the other large screens. Compounds with a hit are over-represented: about 2.3% of the library has one in this group of screens.

CCCCCOc1ccc(/C(C)=N/NC2=NCCN2)cc1	none
OCCNCc1ccc(-c2ccccc2)cc1	none
COC(=O)CCN(C(=O)c1ccc(N2CCCC2)c([N+](=O)[O-])c1)c1ccccn1	none
CC(=O)N1CCN(C(=O)/C(C#N)=C/c2ccc3c(c2)OCO3)CC1	M1 PAM 34
CC1(C(=O)Nc2ccc3c(c2)OCO3)CCN1Cc1cccc2c1OCO2 (centres undefined)	CHO-K1 Ca PAM 58
OCC1(CCOc2ccccc2)CCN(Cc2nc3ccc(F)cc3[nH]2)CC1	none
COc1cccc(CNCCc2c[nH]c3ccccc23)c1OCc1ccccc1	CHO-K1 Ca ag 21
NS(=O)(=O)c1ccc(CCNC(=O)C(=O)NCC2OCCN2C(=O)c2ccc3c(c2)OCO3)cc1 (centres undefined)	CHO-K1 Ca antag 29
CSc1ncnc2c1ncn2CCCN(C)Cc1ccco1	none
CCN(CC)CCNC(=O)c1ccc2c(c1)NC(=O)c1ccccc1S2	none
CCOC(=O)C1CCN(S(=O)(=O)c2ccc3[nH]c4c(c3c2)CCCC4)CC1	CHO-K1 Ca ag 16
Clc1ccc(-c2c[n+](Cc3ccc(Cl)cc3Cl)c3n2CCCCC3)cc1	CHRM1 antagonist 48
Cc1ccc(CN2CC(N3CCN(C)CC3)CS2(=O)=O)cc1 (centres undefined)	none
CCOC(=O)C1(CC2CC2)CCN(Cc2cn(C)c3ccccc23)CC1	CHRM1 antagonist 32.5
COC(=O)c1ccc(CN2CCC(Oc3cccc(C(=O)N4CCOCC4)c3)CC2)cc1	CHRM1 antagonist 83.9, M1 ag 18.5
CN(C(=O)CCNC(=O)Cn1cnc2ccccc2c1=O)c1ccccc1F	none
CCn1c(SCC(=O)c2ccc(NS(=O)(=O)c3ccccc3)cc2)nnc1-c1cccs1	CHO-K1 Ca antag 23.7
S=C(NCc1ccccc1)Nc1ccc(Cl)cc1	none
S=c1[nH]nc(-c2ccncc2)n1/N=C/C=C/c1ccco1	none
c1cnc2c(SCc3ccc(-c4nnco4)cc3)cccc2c1	M1 ag 16.0
CCCCn1nnnc1C(c1cccc2ccccc12)N1CCN(C/C=C/c2ccccc2)CC1 (centres undefined)	CHRM1 antagonist 95
CCCc1nnc(NC(=S)Nc2ccccc2)s1	none
COCCCNC(=O)Cc1ccc(S(=O)(=O)N2CCOCC2)s1	none
O=[N+]([O-])c1ccc(Sc2cccc[n+]2[O-])c2nonc12	CHRM1 antagonist 43.8, CHO-K1 Ca antag 88.0
CC(c1ccccc1C(O)(c1ccccc1)c1ccccc1)N(C)C (centres undefined)	CHO-K1 Ca ag 23.3
CCCOc1ccc(C(=O)NNC(=S)NC(=O)c2cc(-c3ccc(Cl)cc3)nc3ccccc23)cc1	none
CC1CCCCN1CCNC(=O)CC1Oc2ccccc2NC1=O (centres undefined)	CHRM1 antagonist 36
C#CCOCCOCCOCCNc1nc(N2CCN(C(=O)CCCCCCCCCCNC(=O)[C@@H](CCC(=O)O)n3cc(CCCCCN)nn3)CC2)nc(N2CCN(C(=O)CCCCCCCCCCNC(=O)[C@H]([C@@H](C)CC)n3cc(CCCCCN)nn3)CC2)n1	M1 ag 18
CC/C(=N\NC(=O)CSCc1ccc(Cl)cc1)c1ccc2c(c1)OCCO2	CHO-K1 Ca antag 28
COc1cccc(CNC(=O)CCCc2cn(C)c3ccccc23)c1	none
CCOc1ccc(-n2c(-c3ccccc3)c[n+]3c2CCC3)cc1	CHRM1 antagonist 38.2
Cc1ccc(S(=O)(=O)NNC(=O)C2CCN(Cc3ccccc3)CC2)cc1	CHRM1 antagonist 80.0
N/C(=N\OC(=O)CC1CCCCC1)c1ccncc1	CHO-K1 Ca ag 17
C[C@H](CO)N1C[C@H](C)[C@@H](CN(C)S(=O)(=O)c2ccccc2)Oc2ccc(NC(=O)CCC(F)(F)F)cc2C1=O	CHRM1 antagonist 77
CCN(CC)C(=O)Oc1ccc(Cl)c2cccnc12	none
CC1(C)CC(Cc2ccc(C(=O)c3ccccc3)cc2)N(C(=O)OC(C)(C)C)N1 (centres undefined)	none
Cc1c(C(=O)NCc2ccc([N+](=O)[O-])cc2)sc(=O)n1Cc1ccc2c(c1)OCO2	M1 ag 19
O=C1c2ccccc2C(=O)N1c1ccc(S(=O)(=O)N2CCCCC2)cc1	none
O=C(N/N=C/CCc1ccccc1)c1ccc(CN2c3cccc4cccc(c34)S2(=O)=O)cc1	M1 ag 21.0
O=C(c1cc(-c2cccs2)nc2ccccc12)N1CCN(c2ccccc2O)CC1	CHRM1 antagonist 32
O=C(c1cc(-c2ccccc2Cl)on1)N1CCN(C(=O)c2ccco2)CC1	none
CCc1ccccc1NC(=O)CC(NCc1ccccc1)C(=O)O (centres undefined)	none
C[C@H](CO)N1C[C@H](C)[C@@H](CN(C)Cc2ccncc2)Oc2ccc(NC(=O)Cn3cnnn3)cc2C1=O	none
CC(C)c1c(C(=O)N/N=C/c2cccs2)nnn1-c1nonc1N	CHO-K1 Ca ag 33.1, M1 ag 33.6
CCCc1nnc(NS(=O)(=O)c2ccc(C)cc2)o1	none
COc1ccc2nc(C)cc(SCC(NC(C)=O)C(=O)OC(C)C)c2c1 (centres undefined)	CHO-K1 Ca antag 26
COc1cccc(NC(=O)C2CCN(S(=O)(=O)c3ccc(N4CCCC4=O)cc3)CC2)c1	none
C[C@H](NC(=O)c1nc[nH]c1C(=O)NCCCCCNC(=O)OC(C)(C)C)C(=O)OCc1ccccc1	CHRM1 antagonist 45
CCN(C[C@H]1N[C@@](CC)(C(=O)OC)[C@H]2C(=O)N(Cc3ccccc3)C(=O)[C@@H]12)C(=O)NC(C)C	none
COC(=O)c1ccccc1NC(=O)c1ccc2c(c1)OCCCO2	none
CCN(CC)CCNC(=O)c1ccc(NC(=O)c2cccc(S(=O)(=O)N3c4ccccc4CC3C)c2)cc1 (centres undefined)	CHRM1 antagonist 100.3
CN(C)CCC#CC1(O)c2ccccc2-c2ccccc21	CHRM1 antagonist 66
COc1ccc(CNc2ccc(Cl)cc2)cc1Cn1ccnc1	M1 ag 17
COc1ccc(NS(=O)(=O)c2cc(C(=O)N(C)CCc3ccccn3)ccc2Cl)cc1	none
CN(C)CC(O)CN1C(=O)N(CN2C(=O)N(CC(O)CN(C)C)C(=O)C2(C)C)C(C)(C)C1=O (centres undefined)	none
O=C1CSC(c2ccc([N+](=O)[O-])cc2)N1CCN1CCCCC1 (centres undefined)	M1 ag 19
Cc1cccc2sc(N(CCCN(C)C)C(=O)c3ccc(Cl)s3)nc12	CHRM1 antagonist 51
Cc1noc(C)c1C(=O)OCC(=O)Nc1ccccc1SCC#N	none
CN(C(=O)COC(=O)c1nc(-c2ccccc2)n(-c2ccccc2)n1)C1CCS(=O)(=O)C1 (centres undefined)	CHRM1 antagonist 64.3
